# Experiments:
# Test in all cases: DAPPL (digital affinity profiling via proximity ligation, sequencing); 10 mM Tris-HCl pH 7.5, 50 mM NaCl, 1 mM DTT, 4% glycerol, room temperature, 30 min; GST-TFs on glutathione beads, 16-mer random dsDNA library, 0.1% formaldehyde crosslink after washing; high values mean tight binding
# FEV = biological target: T1, FEV (Homo sapiens, UniProt Q99581 1-238); settings: protein: recombinant; tags: N-terminal GST; dsDNA, one strand shown
# T1 sequence: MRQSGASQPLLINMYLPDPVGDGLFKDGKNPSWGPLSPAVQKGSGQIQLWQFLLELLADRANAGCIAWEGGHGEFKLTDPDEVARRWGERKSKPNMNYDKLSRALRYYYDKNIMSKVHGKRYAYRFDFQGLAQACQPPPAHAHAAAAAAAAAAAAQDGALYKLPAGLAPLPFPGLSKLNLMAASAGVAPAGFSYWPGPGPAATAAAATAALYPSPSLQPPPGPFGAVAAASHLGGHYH
# How it was run: (§1)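 Human transcription factors were made in yeast as GST fusions, captured on glutathione beads and barcoded with DNA. With a tag-only sample included, the pool was incubated with 200 nmole of a random double-stranded 16-mer DNA library in Tris/NaCl/DTT/glycerol buffer at room temperature for 30 min, then crosslinked with 0.1% formaldehyde after washing, ligated by proximity, amplified and sequenced. For binding signal, each hexamer's read frequency for a factor is divided by its frequency for the tag-only sample.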
# ETV5 = ETV5 (Homo sapiens, UniProt P41161 1-510); settings: protein: recombinant; tags: N-terminal GST; dsDNA, one strand shown
# How it was run: as §1
# HSF1 = HSF1 (Homo sapiens, UniProt Q00613 1-529); settings: protein: recombinant; tags: N-terminal GST; chain copies: 3; dsDNA, one strand shown
# How it was run: as §1
# SPIC = biological target: T2, SPIC (Homo sapiens, UniProt Q8N5J4 1-248); settings: protein: recombinant; tags: N-terminal GST; dsDNA, one strand shown
# T2 sequence: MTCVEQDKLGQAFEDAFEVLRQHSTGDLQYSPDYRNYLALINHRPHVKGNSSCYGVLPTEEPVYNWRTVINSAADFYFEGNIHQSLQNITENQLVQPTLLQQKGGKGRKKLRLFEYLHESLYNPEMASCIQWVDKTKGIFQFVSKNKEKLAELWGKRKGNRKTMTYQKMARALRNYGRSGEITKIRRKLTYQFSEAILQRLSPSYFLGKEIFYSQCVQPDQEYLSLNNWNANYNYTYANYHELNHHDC
# How it was run: as §1
# ELF4 = ELF4 (Homo sapiens, UniProt Q99607 1-663); settings: protein: recombinant; tags: N-terminal GST; dsDNA, one strand shown
# How it was run: as §1
# ELK4 = biological target: T3, ELK4 (Homo sapiens, UniProt P28324-2 1-405); settings: protein: recombinant; tags: N-terminal GST; dsDNA, one strand shown
# T3 sequence: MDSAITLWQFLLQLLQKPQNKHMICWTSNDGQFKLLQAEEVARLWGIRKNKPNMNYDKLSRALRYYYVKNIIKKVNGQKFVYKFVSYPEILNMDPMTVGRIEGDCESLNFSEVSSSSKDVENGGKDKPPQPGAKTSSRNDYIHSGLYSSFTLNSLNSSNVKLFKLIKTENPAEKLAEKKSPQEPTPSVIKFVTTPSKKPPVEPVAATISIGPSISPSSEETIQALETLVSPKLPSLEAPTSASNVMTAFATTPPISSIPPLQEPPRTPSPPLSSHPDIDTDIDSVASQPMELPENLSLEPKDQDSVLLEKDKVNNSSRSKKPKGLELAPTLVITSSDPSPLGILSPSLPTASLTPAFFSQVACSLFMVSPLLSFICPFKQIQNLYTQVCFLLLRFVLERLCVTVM
# How it was run: as §1
# ETV2 = biological target: T4, ETV2 (Homo sapiens, UniProt O00321 1-342); settings: protein: recombinant; tags: N-terminal GST; dsDNA, one strand shown
# T4 sequence: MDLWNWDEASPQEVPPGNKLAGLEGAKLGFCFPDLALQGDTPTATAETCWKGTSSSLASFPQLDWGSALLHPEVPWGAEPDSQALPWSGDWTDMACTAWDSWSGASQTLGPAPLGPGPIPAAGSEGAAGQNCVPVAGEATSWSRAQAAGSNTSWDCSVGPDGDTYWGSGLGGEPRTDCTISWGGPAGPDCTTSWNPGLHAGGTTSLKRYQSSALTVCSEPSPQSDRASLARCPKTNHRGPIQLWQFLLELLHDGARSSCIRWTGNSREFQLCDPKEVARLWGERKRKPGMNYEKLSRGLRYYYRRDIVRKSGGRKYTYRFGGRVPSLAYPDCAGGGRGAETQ
# How it was run: as §1
# ELF3 = biological target: T5, ELF3 (Homo sapiens, UniProt P78545 1-371); settings: protein: recombinant; tags: N-terminal GST; dsDNA, one strand shown
# T5 sequence: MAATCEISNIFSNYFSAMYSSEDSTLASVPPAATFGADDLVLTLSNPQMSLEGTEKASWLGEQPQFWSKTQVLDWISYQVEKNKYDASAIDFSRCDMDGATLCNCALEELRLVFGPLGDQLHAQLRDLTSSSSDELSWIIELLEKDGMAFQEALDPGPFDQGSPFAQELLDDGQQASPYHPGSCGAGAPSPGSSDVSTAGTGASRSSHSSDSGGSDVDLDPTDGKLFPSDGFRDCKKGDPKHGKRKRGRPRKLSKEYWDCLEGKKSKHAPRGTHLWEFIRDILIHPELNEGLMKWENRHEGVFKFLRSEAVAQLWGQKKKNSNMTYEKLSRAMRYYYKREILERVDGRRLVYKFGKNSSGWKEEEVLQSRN
# How it was run: as §1
# CRX = CRX (Homo sapiens, UniProt O43186 1-299); settings: protein: recombinant; tags: N-terminal GST; dsDNA, one strand shown
# How it was run: as §1
# ETV1 = ETV1 (Homo sapiens, UniProt P50549 1-477); settings: protein: recombinant; tags: N-terminal GST; dsDNA, one strand shown
# How it was run: as §1
# ERF = biological target: T6, ERF (Homo sapiens, UniProt P50548 1-548); settings: protein: recombinant; tags: N-terminal GST; dsDNA, one strand shown
# T6 sequence: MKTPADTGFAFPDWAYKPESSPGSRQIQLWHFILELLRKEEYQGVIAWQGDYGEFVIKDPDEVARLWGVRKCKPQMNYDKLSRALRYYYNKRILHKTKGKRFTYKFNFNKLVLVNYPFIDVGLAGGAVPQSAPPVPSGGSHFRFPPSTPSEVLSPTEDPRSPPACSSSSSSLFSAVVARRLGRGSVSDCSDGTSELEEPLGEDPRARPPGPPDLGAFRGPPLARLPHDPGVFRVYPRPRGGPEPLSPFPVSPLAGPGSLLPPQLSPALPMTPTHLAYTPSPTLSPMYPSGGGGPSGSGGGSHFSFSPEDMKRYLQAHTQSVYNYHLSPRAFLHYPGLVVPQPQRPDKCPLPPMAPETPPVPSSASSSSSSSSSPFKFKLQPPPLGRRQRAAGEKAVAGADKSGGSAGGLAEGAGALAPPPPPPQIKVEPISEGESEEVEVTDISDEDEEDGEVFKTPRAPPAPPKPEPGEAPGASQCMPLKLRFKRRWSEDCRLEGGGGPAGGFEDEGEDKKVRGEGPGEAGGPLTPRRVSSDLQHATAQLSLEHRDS
# How it was run: as §1
# ETV3L = biological target: T7, ETV3L (Homo sapiens, UniProt Q6ZN32 1-361); settings: protein: recombinant; tags: N-terminal GST; dsDNA, one strand shown
# T7 sequence: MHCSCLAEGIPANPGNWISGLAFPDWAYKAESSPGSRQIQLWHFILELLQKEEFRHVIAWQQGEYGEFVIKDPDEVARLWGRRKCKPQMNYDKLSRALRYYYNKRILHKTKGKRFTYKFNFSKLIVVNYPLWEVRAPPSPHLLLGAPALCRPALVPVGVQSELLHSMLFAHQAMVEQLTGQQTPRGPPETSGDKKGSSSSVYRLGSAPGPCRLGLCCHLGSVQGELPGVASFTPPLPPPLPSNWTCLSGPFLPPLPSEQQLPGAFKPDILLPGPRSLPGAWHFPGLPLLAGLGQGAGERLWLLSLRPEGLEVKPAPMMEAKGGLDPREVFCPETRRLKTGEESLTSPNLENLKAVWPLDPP
# How it was run: as §1
# ETS2 = biological target: T8, ETS2 (Homo sapiens, UniProt P15036 1-469); settings: protein: recombinant; tags: N-terminal GST; dsDNA, one strand shown
# T8 sequence: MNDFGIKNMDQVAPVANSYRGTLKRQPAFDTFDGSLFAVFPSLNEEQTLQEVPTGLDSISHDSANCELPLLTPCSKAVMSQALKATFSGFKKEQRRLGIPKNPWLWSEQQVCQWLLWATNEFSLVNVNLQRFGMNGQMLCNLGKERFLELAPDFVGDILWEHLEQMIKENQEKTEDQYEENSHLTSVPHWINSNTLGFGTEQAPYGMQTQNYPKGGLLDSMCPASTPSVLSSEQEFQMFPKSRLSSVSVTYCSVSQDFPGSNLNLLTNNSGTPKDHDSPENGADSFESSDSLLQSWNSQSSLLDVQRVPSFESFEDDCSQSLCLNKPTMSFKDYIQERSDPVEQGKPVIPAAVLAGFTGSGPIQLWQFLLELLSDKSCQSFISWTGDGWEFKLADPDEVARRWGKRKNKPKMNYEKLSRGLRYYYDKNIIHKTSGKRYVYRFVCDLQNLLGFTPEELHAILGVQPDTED
# How it was run: as §1
# SPDEF = biological target: T9, SPDEF (Homo sapiens, UniProt O95238 1-335); settings: protein: recombinant; tags: N-terminal GST; dsDNA, one strand shown
# T9 sequence: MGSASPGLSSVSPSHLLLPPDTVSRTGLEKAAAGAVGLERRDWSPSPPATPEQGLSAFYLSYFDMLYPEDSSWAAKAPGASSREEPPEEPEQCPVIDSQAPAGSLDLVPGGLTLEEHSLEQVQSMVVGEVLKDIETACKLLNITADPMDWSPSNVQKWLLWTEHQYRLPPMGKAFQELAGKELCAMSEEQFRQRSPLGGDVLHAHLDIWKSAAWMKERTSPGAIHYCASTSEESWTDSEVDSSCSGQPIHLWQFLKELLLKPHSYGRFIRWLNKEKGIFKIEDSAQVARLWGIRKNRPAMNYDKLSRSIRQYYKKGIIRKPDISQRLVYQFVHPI
# How it was run: as §1
# ETV7 = biological target: T10, ETV7 (Homo sapiens, UniProt Q9Y603 1-341); settings: protein: recombinant; tags: N-terminal GST; dsDNA, one strand shown
# T10 sequence: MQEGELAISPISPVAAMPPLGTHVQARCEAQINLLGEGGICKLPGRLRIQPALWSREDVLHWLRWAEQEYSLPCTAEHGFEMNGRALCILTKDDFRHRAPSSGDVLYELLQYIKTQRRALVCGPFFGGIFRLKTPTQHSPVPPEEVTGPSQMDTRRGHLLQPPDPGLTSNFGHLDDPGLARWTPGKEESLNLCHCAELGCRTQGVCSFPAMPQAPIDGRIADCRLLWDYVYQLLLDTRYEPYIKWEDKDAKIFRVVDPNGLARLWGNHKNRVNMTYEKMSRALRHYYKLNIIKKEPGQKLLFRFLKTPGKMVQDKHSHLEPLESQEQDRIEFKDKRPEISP
# How it was run: as §1
# ELF5 = biological target: T11, ELF5 (Homo sapiens, UniProt Q9UKW6-2 1-255); settings: protein: recombinant; tags: N-terminal GST; dsDNA, one strand shown
# T11 sequence: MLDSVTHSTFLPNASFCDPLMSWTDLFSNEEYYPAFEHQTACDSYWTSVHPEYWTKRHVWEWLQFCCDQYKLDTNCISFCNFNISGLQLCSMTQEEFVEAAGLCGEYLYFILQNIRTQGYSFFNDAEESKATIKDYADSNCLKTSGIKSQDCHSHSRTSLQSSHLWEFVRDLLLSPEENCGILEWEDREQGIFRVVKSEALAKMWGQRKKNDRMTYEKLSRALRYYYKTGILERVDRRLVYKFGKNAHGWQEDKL
# How it was run: as §1
# ETV3 = biological target: T12, ETV3 (Homo sapiens, UniProt P41162-2 1-143); settings: protein: recombinant; tags: N-terminal GST; dsDNA, one strand shown
# T12 sequence: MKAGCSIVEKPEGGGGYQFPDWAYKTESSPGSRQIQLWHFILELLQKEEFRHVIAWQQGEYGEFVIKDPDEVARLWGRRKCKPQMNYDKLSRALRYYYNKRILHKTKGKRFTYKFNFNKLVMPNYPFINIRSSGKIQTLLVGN
# How it was run: as §1
# ETV6 = ETV6 (Homo sapiens, UniProt P41212 1-452); settings: protein: recombinant; tags: N-terminal GST; dsDNA, one strand shown
# How it was run: as §1
# ETV1, sequence (P50549 whole entry): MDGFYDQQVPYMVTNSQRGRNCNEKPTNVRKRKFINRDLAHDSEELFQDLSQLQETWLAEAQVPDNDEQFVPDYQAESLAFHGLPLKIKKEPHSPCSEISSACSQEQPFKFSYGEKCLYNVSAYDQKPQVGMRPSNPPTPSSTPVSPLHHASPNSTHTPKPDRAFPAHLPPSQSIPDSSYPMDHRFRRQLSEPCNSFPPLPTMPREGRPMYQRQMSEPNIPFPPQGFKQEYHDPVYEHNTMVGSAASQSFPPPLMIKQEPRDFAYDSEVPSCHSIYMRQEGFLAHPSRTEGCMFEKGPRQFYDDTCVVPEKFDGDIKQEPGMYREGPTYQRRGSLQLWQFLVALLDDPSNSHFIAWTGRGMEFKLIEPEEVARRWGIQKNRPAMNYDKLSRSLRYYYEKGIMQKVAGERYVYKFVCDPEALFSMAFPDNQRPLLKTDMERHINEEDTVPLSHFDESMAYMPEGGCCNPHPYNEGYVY
# ETV5, sequence (P41161 whole entry): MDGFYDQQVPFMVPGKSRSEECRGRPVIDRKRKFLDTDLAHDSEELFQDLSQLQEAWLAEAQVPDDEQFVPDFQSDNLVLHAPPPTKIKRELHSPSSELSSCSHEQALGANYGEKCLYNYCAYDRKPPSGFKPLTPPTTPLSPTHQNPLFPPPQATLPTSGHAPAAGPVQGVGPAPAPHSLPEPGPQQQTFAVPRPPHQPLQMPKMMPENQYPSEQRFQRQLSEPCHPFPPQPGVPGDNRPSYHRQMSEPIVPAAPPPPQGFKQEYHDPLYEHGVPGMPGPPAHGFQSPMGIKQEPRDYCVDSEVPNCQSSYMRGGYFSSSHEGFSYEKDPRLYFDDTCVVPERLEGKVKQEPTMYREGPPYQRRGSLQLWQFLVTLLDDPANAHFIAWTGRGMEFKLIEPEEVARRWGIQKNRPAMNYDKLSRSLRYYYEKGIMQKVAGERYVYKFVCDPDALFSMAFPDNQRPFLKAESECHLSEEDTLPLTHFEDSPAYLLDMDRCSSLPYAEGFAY
# CRX, sequence (O43186 whole entry): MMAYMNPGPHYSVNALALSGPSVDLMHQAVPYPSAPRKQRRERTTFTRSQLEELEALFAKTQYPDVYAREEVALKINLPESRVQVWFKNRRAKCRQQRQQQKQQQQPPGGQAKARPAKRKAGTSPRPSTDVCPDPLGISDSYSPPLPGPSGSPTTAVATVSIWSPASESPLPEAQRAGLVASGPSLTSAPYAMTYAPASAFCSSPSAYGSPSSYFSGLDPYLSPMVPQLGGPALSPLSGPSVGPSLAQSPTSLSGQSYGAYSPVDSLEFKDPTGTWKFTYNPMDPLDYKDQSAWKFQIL
# HSF1, sequence (Q00613 whole entry): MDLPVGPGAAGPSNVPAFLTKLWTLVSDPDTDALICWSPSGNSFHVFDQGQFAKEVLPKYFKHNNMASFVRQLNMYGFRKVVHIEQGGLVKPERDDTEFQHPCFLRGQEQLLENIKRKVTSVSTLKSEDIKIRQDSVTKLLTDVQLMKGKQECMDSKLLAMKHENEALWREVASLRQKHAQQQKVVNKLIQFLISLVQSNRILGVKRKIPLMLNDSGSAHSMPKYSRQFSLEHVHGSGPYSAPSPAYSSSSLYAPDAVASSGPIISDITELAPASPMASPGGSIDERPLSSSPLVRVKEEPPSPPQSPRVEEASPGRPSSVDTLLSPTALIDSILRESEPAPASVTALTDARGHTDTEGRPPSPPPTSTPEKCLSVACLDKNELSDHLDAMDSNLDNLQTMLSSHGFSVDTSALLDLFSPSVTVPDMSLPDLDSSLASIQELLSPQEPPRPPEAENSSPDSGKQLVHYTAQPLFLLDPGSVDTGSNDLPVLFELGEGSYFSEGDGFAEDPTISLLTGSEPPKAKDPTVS
# ETV6, sequence (P41212 whole entry): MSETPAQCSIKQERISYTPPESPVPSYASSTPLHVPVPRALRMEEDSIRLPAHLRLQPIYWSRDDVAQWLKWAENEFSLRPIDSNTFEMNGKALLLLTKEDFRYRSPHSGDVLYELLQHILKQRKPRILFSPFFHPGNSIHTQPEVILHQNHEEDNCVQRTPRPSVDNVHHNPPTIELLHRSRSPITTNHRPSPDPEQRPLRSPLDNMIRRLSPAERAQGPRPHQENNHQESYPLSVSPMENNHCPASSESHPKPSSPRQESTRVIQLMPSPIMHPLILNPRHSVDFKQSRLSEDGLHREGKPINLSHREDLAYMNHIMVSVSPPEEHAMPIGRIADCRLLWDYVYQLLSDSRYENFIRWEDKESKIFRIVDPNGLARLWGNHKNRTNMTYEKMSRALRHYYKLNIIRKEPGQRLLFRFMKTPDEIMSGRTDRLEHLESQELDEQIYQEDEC
# ELF4, sequence (Q99607 whole entry): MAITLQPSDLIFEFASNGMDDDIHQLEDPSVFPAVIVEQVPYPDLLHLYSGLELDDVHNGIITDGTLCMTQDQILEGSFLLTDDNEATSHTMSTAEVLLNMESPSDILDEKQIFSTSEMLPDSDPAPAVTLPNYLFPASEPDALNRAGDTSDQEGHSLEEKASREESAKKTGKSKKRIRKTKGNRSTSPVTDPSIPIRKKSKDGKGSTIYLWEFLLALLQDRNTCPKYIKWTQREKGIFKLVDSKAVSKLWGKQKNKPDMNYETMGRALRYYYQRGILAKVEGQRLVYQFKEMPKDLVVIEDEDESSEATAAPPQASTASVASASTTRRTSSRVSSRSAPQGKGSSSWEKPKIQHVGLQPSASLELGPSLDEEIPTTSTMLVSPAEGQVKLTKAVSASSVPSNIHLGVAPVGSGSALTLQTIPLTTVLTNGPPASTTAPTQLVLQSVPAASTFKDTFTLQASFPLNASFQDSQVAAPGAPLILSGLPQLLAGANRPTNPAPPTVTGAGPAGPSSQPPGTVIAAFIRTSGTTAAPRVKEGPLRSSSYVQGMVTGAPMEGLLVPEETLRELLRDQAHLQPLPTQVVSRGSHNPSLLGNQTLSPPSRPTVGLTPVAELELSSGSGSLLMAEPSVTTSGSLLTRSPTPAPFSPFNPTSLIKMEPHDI
sequence,measurement,setting,value
CTATTT,binding signal,FEV,"1.68 fold enrichment (6-mer frequency, TF over GST control)"
same,binding signal,ETV5,"1.64 fold enrichment (6-mer frequency, TF over GST control)"
same,binding signal,HSF1,"1.45 fold enrichment (6-mer frequency, TF over GST control)"
same,binding signal,SPIC,"2.07 fold enrichment (6-mer frequency, TF over GST control)"
same,binding signal,ELF4,"1.69 fold enrichment (6-mer frequency, TF over GST control)"
same,binding signal,ELK4,"1.88 fold enrichment (6-mer frequency, TF over GST control)"
same,binding signal,ETV2,"1.68 fold enrichment (6-mer frequency, TF over GST control)"
same,binding signal,ELF3,"2.07 fold enrichment (6-mer frequency, TF over GST control)"
same,binding signal,CRX,"1.64 fold enrichment (6-mer frequency, TF over GST control)"
same,binding signal,ETV1,"1.74 fold enrichment (6-mer frequency, TF over GST control)"
same,binding signal,ERF,"1.63 fold enrichment (6-mer frequency, TF over GST control)"
same,binding signal,ETV3L,"1.82 fold enrichment (6-mer frequency, TF over GST control)"
same,binding signal,ETS2,"1.71 fold enrichment (6-mer frequency, TF over GST control)"
same,binding signal,SPDEF,"1.57 fold enrichment (6-mer frequency, TF over GST control)"
same,binding signal,ETV7,"1.66 fold enrichment (6-mer frequency, TF over GST control)"
same,binding signal,ELF5,"1.72 fold enrichment (6-mer frequency, TF over GST control)"
same,binding signal,ETV3,"1.63 fold enrichment (6-mer frequency, TF over GST control)"
same,binding signal,ETV6,"1.9 fold enrichment (6-mer frequency, TF over GST control)"

# — paper PMC7862700, “An all-to-all approach to the identification of sequence-specific readers for epigenetic DNA modifications on cytosine”
